# Target: Follistatin (Homo sapiens) (UniProt P19883)
# Assay: FST protein binding to printed compounds – biochemical, small-molecule microarray, 635/667 nm fluorescence, primary screen (AID 1132)
# Settings: 635 nm fluorescence, higher = more signal
# Sequence of Follistatin (Homo sapiens) (P19883 whole entry, looked up): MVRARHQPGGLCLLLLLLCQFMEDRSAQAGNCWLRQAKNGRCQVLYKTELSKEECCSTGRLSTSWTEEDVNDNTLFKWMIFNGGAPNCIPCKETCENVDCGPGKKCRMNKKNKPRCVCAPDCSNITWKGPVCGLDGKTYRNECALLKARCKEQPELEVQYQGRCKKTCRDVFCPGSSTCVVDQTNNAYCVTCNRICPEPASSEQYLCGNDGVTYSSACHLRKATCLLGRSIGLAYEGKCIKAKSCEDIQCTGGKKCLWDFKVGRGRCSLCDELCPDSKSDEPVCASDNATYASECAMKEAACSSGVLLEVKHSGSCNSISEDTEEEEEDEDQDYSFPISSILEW
row,Structure (SMILES),composite z-score
1,CC(C)CCN1CCc2nc(COc3ccccc3)c3c(c2C1)CO[C@@H](C)C3,0.0413
2,O=C(NN=C1C[C@@H](O)[C@@H](O)[C@@H]2[C@@H]3C(=O)N(Cc4ccccc4)C(=O)[C@@H]3CC[C@@H]12)OCc1ccccc1,0.165
3,CO[C@@H]1COC(=O)[C@@H](C)COC(=O)[C@@H](C)NC(=O)CC=C[C@@H]1C,0.679
4,CO[C@@H]1COC(=O)CC=C[C@@H](C)[C@@H]2C=C[C@H](O)[C@@H](COC(=O)CC=C[C@H]1C)O2,1.45
5,COC(=O)[C@@H]1CC[C@H](C)[C@@H](c2ccc(C)cc2)N1C(=O)c1ccc(C=NO[C@H](C)c2cn([C@H](CO)Cc3ccccc3)nn2)cc1,0.738
6,CCC=CCCC(OC(=O)c1ccc(Br)cc1)C1=CCCCC1=O (stereo not drawn),1.11
7,CO[C@H]1COC(=O)[C@@H](C)COC(=O)[C@H](COCc2ccccc2)NC(=O)CC=C[C@H]1C,1.36
8,CCOC(=O)CCN1C(=O)[C@H]2[C@H]3[C@H](O)[C@H](O)CC(=NOCC(C)C)[C@H]3CC[C@H]2C1=O,-0.143
9,C#CCCCON=C1C[C@@H](O)[C@@H](O)[C@@H]2[C@@H]3C(=O)N(CC)C(=O)[C@@H]3CC[C@@H]12,0.759
10,CON=C1[C@H]2CCn3c(=O)n(-c4ccccc4)c(=O)n3[C@H]2[C@H](O)[C@@H]2O[C@H]12,0.743
11,CC(C)=CCCC(C)=CCON=C1C[C@@H](O)[C@@H](O)[C@@H]2[C@@H]3C(=O)N(C(C)(C)C)C(=O)[C@@H]3CC[C@@H]12,0.307
12,CC(C)(C)N1C(=O)[C@H]2[C@H]3[C@H](O)[C@H](O)CC(=O)[C@@H]3CC[C@H]2C1=O,0.539
13,CC(=O)OC[C@H]1O[C@H](CC=NO[C@H](C)c2cn([C@H](CO)Cc3ccccc3)nn2)C=C[C@@H]1OC(C)=O,0.69
14,C=Cc1ccc([C@H]2N[C@H](C(=O)O)CC[C@@H]2C)cc1,0.632
15,O=C(C=Cc1ccc2c(c1)OCO2)c1ccc(F)cc1,0.853
16,C[C@@H]1CC[C@H]2C(=O)O[C@@H](Cc3ccccc3)CN2[C@H]1c1ccc(Br)cc1,0.397
17,C=CC1=C[C@H](O)[C@@H]2O[C@@H]2C12OCCCO2,-0.285

row,Structure (SMILES),composite z-score
1,CCN1C(=O)[C@H]2[C@H]3[C@H](O)[C@H](O)CC(=NO[C@@H](C)c4cn([C@H](CO)Cc5ccccc5)nn4)[C@@H]3CC[C@H]2C1=O,0.579
2,CCOC(=O)[C@H](Cc1ccccc1)NC(=O)CCC1CC(OC(=O)NCc2ccc3c(c2)OCO3)CC2(CCCC(COC(=O)NCCC(C)C)O2)O1 (stereo partly drawn),0.443
3,O=C1[C@H]2[C@H]3[C@H](O)[C@H](O)CC(=NOC[C@@H](O)COCc4ccco4)[C@H]3CC[C@H]2C(=O)N1C[C@@H]1CCCO1,0.987
4,CC(C)=NO[C@H](C)c1cn([C@H](CO)Cc2ccccc2)nn1,0.139
5,O=C1CCCC=C1C(O)CCCCBr (stereo not drawn),1.01
6,COC(=O)CC=C[C@@H](C)[C@@H](C=NOC[C@@H](O)[C@H]1O[C@@H]2OC(C)(C)O[C@@H]2[C@H]1O)NS(=O)(=O)c1ccc(C)cc1,0.597
7,CCOC(=O)[C@H](Cc1ccccc1)NC(=O)CCC1CC(OC(=O)NCCc2ccc(F)cc2)CC2(CCCC(COC(=O)NCc3ccccc3)O2)O1 (stereo partly drawn),0.63
8,COC(=O)CC=C[C@@H](C)[C@@H](C=NOC(C)CN1CCCc2nc(C)c(C)cc21)OC (stereo partly drawn),0.6
9,O=C1CCCC=C1C(O)CCOC(c1ccccc1)(c1ccccc1)c1ccccc1 (stereo not drawn),0.0573
10,C[C@@H]1C=CCC(=O)OC[C@H]2O[C@@H](C=C[C@@H]2O)[C@H](C)C=CCC(=O)OC1,1.56
11,CO[C@@H]1C=CCC(=O)N[C@@H](C)C(=O)OC[C@@H](OC)[C@H](C)CCCC(=O)OC[C@H]1C,1.39
12,Cc1ccc(S(=O)(=O)OC[C@H]2CN3[C@H](c4ccc(Br)cc4)[C@@H](C)CC[C@H]3C(=O)O2)cc1,1.1
13,CC(C)=CCCC(C)=CCON=C1C[C@@H](O)[C@@H](O)[C@@H]2[C@@H]3C(=O)N(C4CCCCC4)C(=O)[C@@H]3CC[C@@H]12,0.831
14,O=C1C=C[C@@H](O)[C@@H]2[C@@H]3C(=O)N(C[C@@H]4CCCO4)C(=O)[C@@H]3CC[C@@H]12,0.23
15,CCOC(=O)[C@H](CC(C)C)NC(=O)CCC1CC(OC(=O)NCc2cccc3ccccc23)CC2(CCCC(COC(=O)NCCCN3CCCC3=O)O2)O1 (stereo partly drawn),0.745
16,Cc1ccc(S(=O)(=O)N[C@H]2COC(=O)CC=C[C@@H](C)COC(=O)CC=C[C@@H]2C)cc1,1.42

# From PubChem BioAssay
